Reference: patent US20220289795, “EFFICIENT METHOD FOR PREPARING PPR PROTEIN AND USE OF THE SAME” (EditForce, Inc., published 2022)

Biological target: T1, NL_v2_PPR14 (Artificial Sequence)
T1 chain: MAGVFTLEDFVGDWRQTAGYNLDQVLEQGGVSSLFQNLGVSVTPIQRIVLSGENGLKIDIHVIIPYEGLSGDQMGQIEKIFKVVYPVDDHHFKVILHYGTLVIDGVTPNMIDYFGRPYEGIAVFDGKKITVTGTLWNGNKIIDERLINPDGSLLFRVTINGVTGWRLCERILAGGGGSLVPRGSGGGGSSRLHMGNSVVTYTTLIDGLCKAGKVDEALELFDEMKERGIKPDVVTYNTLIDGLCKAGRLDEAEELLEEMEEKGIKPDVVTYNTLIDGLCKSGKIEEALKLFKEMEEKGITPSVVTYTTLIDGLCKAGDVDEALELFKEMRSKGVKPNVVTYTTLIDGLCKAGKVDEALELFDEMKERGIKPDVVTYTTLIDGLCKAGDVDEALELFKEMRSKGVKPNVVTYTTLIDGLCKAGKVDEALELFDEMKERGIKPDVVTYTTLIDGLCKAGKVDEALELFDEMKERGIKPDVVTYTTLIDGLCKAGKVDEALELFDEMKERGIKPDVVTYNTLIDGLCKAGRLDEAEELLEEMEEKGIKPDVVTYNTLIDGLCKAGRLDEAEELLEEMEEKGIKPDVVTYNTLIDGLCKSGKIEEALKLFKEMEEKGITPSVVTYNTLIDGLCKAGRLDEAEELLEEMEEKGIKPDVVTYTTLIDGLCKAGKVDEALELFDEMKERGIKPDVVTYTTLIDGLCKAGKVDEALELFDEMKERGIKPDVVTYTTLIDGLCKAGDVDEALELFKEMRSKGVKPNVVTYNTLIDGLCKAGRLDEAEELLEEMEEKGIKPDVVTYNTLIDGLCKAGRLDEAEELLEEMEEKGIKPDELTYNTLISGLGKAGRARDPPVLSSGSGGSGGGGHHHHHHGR
Assay: RPB-ELISA
Conditions: tags: N-terminal luciferase, C-terminal 6xHis; label: 5'-biotin; ssRNA
Protocol: RNA probes consisting of a designed 30-base sequence containing 18 bases of the target sequence and modified by biotinylation at the 5′ end (RNA_1, RNA_2, RNA_3, RNA_4, and RNA_5, SEQ ID NOS: 61 to 65) were synthesized (Grainer). To a streptavidin-coated plate (Thermo fisher), the 5′-end biotinylated RNA probes were added, reaction was allowed at room temperature for 30 minutes, and the plate was washed with a lysis buffer (20 mM Tris-HCl, pH 7.6, 150 mM NaCl, 5 mM MgCl₂, 0.5% NP-40, 1 mM DTT, 0.1% BSA). For background measurement, wells to which RNA was not added, but 100 μL of the lysis buffer, 1 μL of 100 mM DTT, and 1 μL of 40 unit/4 RNase inhibitor (Takara, 2313A) were added were also prepared. Then, 200 μL of a blocking buffer (20 mM Tris-HCl, pH 7.6, 150 mM NaCl, 5 mM MgCl₂, 0.5% NP-40, 1 mM DTT, 1% BSA) was added, and the plate surface was blocked at room temperature for 30 minutes. Then, 100 μL of E. coli lysate containing luciferase-fused PPR protein having a luminescence level of 1.5×10⁸ LU/μL was added to each well, and the binding reaction was allowed at room temperature for 30 minutes. The well was washed 5 times with 200 μL of a washing buffer (20 mM Tris-HCl, pH 7.6, 150 mM NaCl, 5 mM MgCl₂, 0.5% NP-40, 1 mM DTT). […] The background (luminescence signal value obtained with adding the PPR protein and without adding RNA) was subtracted from the luminescences of the samples to which a solution containing each RNA and PPR protein was added, and the obtained values were used as the binding powers between the PPR protein and RNA.
By using the v2 motif, PPR proteins for 23 kinds of target sequences (T_1 to T_3, and T_5 to T_24, SEQ ID NOS: […]) were prepared (NL_v2_PPR1 to 3, and NL_v2_PPR5 to 24, SEQ ID NOS: 56 to 58 and 70 to 88), and RPB-ELISA was used to analyze bindings of all the combinations. The experimental method was the same as that used in Example 3.

**Q.** For GGUUAGAGAUACAGUGUG, which binding signal is on record?
**A.** The binding signal was 22 log2 luminescence.
